PubChem BioAssay AID504697 (The Scripps Research Institute Molecular Screening Center, 2011)
Values without a mark were called inactive. Active and inactive are the calls of the source.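 Rule for the calls: active = EC50 at or below 10 µM; inactive = EC50 above 10 µM.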

Assay: fluorescence interference artefacts, compound only, dose response, artefact control for cardiac thin filament activator project, biochemical, no RTF in test wells (AID 504697);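 note: emission near 535 nm under roughly 485 nm excitation as for IANBD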
Conditions: compound-only fluorescence in RTF assay buffer with Ca2+ (no RTF in test wells), artifact counterscreen

Row | SMILES | EC50
1 | O=C(Nc1nc(-c2nc3ccccc3s2)cs1)C1COc2ccccc2O1 (stereo not given) | > 71.5 µM
2 | Fc1ccc(-c2[nH]ncc2CN(CC2CCC2)CC2CCCO2)c(F)c1 (stereo not given) | > 71.5 µM
3 | CC(COC(=O)c1ccccc1)(COC(=O)c1ccccc1)/[N+]([O-])=C/c1ccccc1 | > 71.5 µM
4 | COc1ccc(C(=O)/C=C/c2cn(CC(O)CN3CCN(C)CC3)c3ccccc23)cc1OC (stereo not given) | 25.7 µM
5 | O=C(Nc1ccc(Cl)cn1)C1COc2ccccc2O1 (stereo not given) | > 71.5 µM
6 | C=CCn1c(C)c(/C=C/c2cc[n+](C)cc2)c2ccccc21 | 4.64 µM (active)
7 | Cc1cc(C=C2C(=O)c3ccccc3C2=O)c(C)n1-c1ccccc1 | 29.9 µM
8 | CC(=O)Nc1ccc(N=Cc2nc(-c3ccc(C)cc3)oc2O)cc1 | 20 µM
9 | Cc1ccc(N=Nc2c(O)n(CN3CCOCC3)c3ccccc23)cc1 | > 71.5 µM
10 | CC(C)CNC(=S)NC(=O)c1ccccc1Cl | > 71.4 µM
11 | S=c1[nH]nc(-c2ccc(Cl)cc2)n1-c1ccc2c(c1)OCCO2 | > 71.5 µM
12 | Cc1cc(/C=C2\SC(=S)N(C)C2=O)c(C)n1-c1ccccc1O | 15.7 µM
13 | CC1(C)CC(=O)C(C=Nc2cc(C(=O)c3ccccc3)ccc2N)=C(O)C1 | > 71.5 µM
14 | COc1ccccc1NC(=O)COC(=O)c1cnc(C)cn1 | > 71.5 µM
15 | Cc1ccc(C(=O)Nc2ccc3c(c2)ncn3C)cc1 | > 71.4 µM
